Results taken from publication PMC5540273 (PLoS ONE, 2017).

Columns and labels:
Conditions in all cases: concentration: 1 μM, replicates: in singlicate; n = 1
[1] = test system: CSNK2A1
[2] = test system: CSNK2A2
[3] = test system: T1, CTK
T1 construct: gene MATK

[4] = test system: DAPK1
[5] = test system: DAPK2
[6] = test system: DAPK3
[7] = test system: T2, DCAMKL1
T2 construct: gene DCLK1

[8] = test system: T3, DCAMKL2
T3 construct: gene DCLK2

[9] = test system: T4, DCAMKL3
T4 construct: gene DCLK3

[10] = test system: DDR1
[11] = test system: DDR2
[12] = test system: T5, DLK
T5 construct: gene MAP3K12

[13] = test system: T6, DMPK2
T6 construct: gene CDC42BPG

[14] = test system: DMPK
[15] = test system: T7, DRAK1
T7 construct: gene STK17A

[16] = test system: T8, DRAK2
T8 construct: gene STK17B

[17] = test system: DYRK1A
[18] = test system: DYRK1B
[19] = test system: DYRK2
[20] = test system: EGFR
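Also: KINOMEscan kinase panel screen.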

Row | SMILES | %Inh [1] [%] | %Inh [2] [%] | %Inh [3] [%] | %Inh [4] [%] | %Inh [5] [%] | %Inh [6] [%] | %Inh [7] [%] | %Inh [8] [%] | %Inh [9] [%] | %Inh [10] [%] | %Inh [11] [%] | %Inh [12] [%] | %Inh [13] [%] | %Inh [14] [%] | %Inh [15] [%] | %Inh [16] [%] | %Inh [17] [%] | %Inh [18] [%] | %Inh [19] [%] | %Inh [20] [%]
1 | Cn1ccc2ncnc(Nc3ccc(Oc4cccc(Cl)c4)c(Cl)c3)c21 | 0 | 39 | 45 | 18 | 0 | 0 | 43 | 5 | 0 | 0 | 4 | 0 | 5 | 0 | 4 | 1 | 22 | 55 | 33 | 100
2 | CCC(CC)(CC)n1cnc2c(N)ncnc21 [SKF-97620] | 0 | 0 | 0 | 16 | 9 | 12 | 0 | 0 | 0 | 0 | 24 | 0 | 0 | 7 | 7 | 25 | 0 | 0 | 20 | 0
3 | CNc1nccc(-c2c(-c3ccc(F)cc3)ncn2C2CCN(C)CC2)n1 [SB-222903] | 0 | 0 | 0 | 0 | 0 | 25 | 19 | 0 | 0 | 65 | 58 | 0 | 21 | 1 | 0 | 0 | 0 | 0 | 0 | 8
4 | O=C(CCO)NCCn1ccc2ncnc(Nc3ccc(Oc4cccc(C(F)(F)F)c4)c(Cl)c3)c21 | 0 | 0 | 0 | 11 | 0 | 0 | 39 | 0 | 0 | 0 | 0 | 0 | 0 | 0 | 0 | 0 | 0 | 12 | 0 | 100
5 | Clc1cccc(-c2nc(Nc3ccncc3)c3ccccc3n2)c1 [GW873004] | 0 | 14 | 0 | 0 | 0 | 11 | 13 | 0 | 41 | 79 | 32 | 0 | 84 | 4 | 0 | 10 | 12 | 57 | 7 | 10
6 | O=C(Nc1n[nH]c2nc(-c3ccco3)c(Br)cc12)c1ccc(CN2CCCC2)cc1.O=C(O)[C@H](O)[C@@H](O)C(=O)O [SB-742352] | 0 | 29 | 15 | 0 | 0 | 0 | 0 | 0 | 28 | 19 | 0 | 0 | 0 | 0 | 42 | 20 | 0 | 0 | 14 | 8
7 | CC(C)(C)OC(=O)NC1CCCN(c2cc(-c3ccc4c(N)n[nH]c4c3)nc(N)n2)C1 (centres unmarked) [GSK2286096] | 0 | 5 | 0 | 18 | 0 | 12 | 10 | 0 | 0 | 0 | 0 | 2 | 0 | 0 | 96.3 | 0 | 14 | 100 | 80 | 27
8 | C[C@@H]1CCN(C(=O)CO)C[C@@H]1N(C)c1ncnc2[nH]ccc12 | 0 | 0 | 14 | 2 | 7 | 10 | 6 | 0 | 90 | 0 | 0 | 0 | 0 | 8 | 3 | 13 | 0 | 0 | 0 | 1
9 | Cc1cc(N2CCC(NS(=O)(=O)c3ccc(F)cc3)CC2)nc(Nc2cccc(C#N)c2)n1.O=C(O)C(F)(F)F [GSK1653537] | 1 | 11 | 0 | 0 | 0 | 2 | 0 | 0 | 0 | 0 | 7 | 47 | 0 | 0 | 3 | 0 | 32 | 97.7 | 5 | 50
10 | Nc1nc(-c2ccc3c(N)n[nH]c3c2)cc(N2CCCCC2)n1 [GSK2228768] | 0 | 12 | 0 | 3 | 0 | 6 | 0 | 15 | 0 | 0 | 0 | 0 | 0 | 0 | 93.1 | 11 | 18 | 0 | 58 | 3
